# CHX counter: Cycloheximide Counterscreen for Small Molecule Inhibitors of Shiga Toxin; AID 2314, 2010; max response, %; cell reporter, cycloheximide protein synthesis inhibition counterscreen; 300,000 tested, 12% active; in the data active means max response mostly above about 13%, no sharp cut-off; inactive means mostly below about 14%; further: read at 38.3 µM for the half of the compounds with a filed dose; 0% is about no effect
# Shiga inhibitor: A qHTS for Small Molecule Inhibitors of Shiga Toxin. 290,000 tested, 9.2% active. inhibition, % at 38.7 µM. Vero cells, Shiga toxin protein synthesis inhibition reporter. AID 2315, 2010; in the data active means inhibition mostly above about 28%, no sharp cut-off; inactive means mostly below about 43%; further: 0% is about no effect
# Tb PYK inh: qHTS of Trypanosoma Brucei Inhibitors; pyruvate kinase (Trypanosoma brucei), Q57TT1; TbPYK enzyme, Kinase-Glo Plus ATP luminescence, 45 min; Potency, µM (titrated, usually from 76.8 µM), for the others: top-dose activity, negative = inhibition, actives largely listed as inhibitors; 410,000 tested, 0.12% active; further: potency means the concentration at half of the fitted maximal effect; on the % scale 0 is the no-effect control and ±100 the full control effect; nearly all actives have a fitted effect of over 50% in size
#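 Quantitative HTS: titrated library compounds versus trypanosomal pyruvate kinase in TEA buffer (pH 7.2) containing KCl, MgCl2, BSA and Tween-20. Reactions were initiated with ADP, 130 uM final. Kinase-Glo Plus luminescence was read after 45 min at RT.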
# RE007 growth inh: qHTS Assay for Inhibitors of the HIV-1 protein Vpr; AID 651644, 2012; 360,000 tested, 0.21% active; Potency, µM (highest dose often 92.2 µM), for inactives: top-dose activity change, negative = less growth, hits mostly inhibitors; S. pombe RE007 Vpr strain, BacTiter-Glo ATP luminescence, 24 h; active means well fitted falling curve with a large enough effect; inconclusive means small, poorly fitted or top-dose-only effect; inactive means no such curve, though single readings can be large or run the other way; further: potency means the concentration at half of the fitted maximal effect; on the % scale 0 is the no-effect control and ±100 the full control effect; nearly all actives have a fitted effect of over 50% in size
#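 Fission yeast strain RE007, carrying one chromosomally integrated HIV-1 vpr copy, was seeded at OD 0.01 in PMG+AL medium with 23 nL pinned compound. After 24 h at 30 °C and 99% humidity, viability was read by BacTiter-Glo luminescence.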
# LmPK inhibitor: qHTS Assay for Inhibitors of Leishmania Mexicana Pyruvate Kinase (LmPK) | Q27686 | purified LmPK, Kinase-Glo ATP luminescence, 1 h | Potency, µM (highest dose often 57.5 µM), for the others: at the highest dose activity change, negative = inhibition, hits mostly inhibitors | 290,000 tested, 0.37% active | AID 1721, 2009; further: potency means the concentration at half of the fitted maximal effect; on the % scale 0 is the no-effect control and ±100 the full control effect
# Target sequence (Q27686 whole entry, looked up): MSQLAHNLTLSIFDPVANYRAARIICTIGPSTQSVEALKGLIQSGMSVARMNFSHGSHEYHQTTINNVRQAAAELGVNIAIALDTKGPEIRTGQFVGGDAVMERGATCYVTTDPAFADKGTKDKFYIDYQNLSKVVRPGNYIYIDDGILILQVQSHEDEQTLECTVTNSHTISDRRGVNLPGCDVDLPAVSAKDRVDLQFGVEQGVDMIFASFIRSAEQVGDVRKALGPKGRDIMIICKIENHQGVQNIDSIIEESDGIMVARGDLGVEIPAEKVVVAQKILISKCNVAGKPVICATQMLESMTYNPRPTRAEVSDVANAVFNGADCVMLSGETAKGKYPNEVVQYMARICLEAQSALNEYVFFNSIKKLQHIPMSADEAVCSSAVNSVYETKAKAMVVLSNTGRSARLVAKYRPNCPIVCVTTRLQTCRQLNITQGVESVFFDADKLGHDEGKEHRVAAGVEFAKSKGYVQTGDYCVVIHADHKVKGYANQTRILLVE
#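 Purified LmPK (0.1 nM) converted ADP (0.1 mM) to ATP with PEP (0.5 mM) in imidazole buffer pH 7.2 with KCl and MgCl2, 1 h at room temperature. ATP was read by Kinase-Glo luminescence; data normalized to uninhibited and no-enzyme controls.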
# Giardia FBPA inh: qHTS Assay for Inhibitors of Fructose-1,6-bisphosphate Aldolase from Giardia Lamblia. A8B2U2. purified Giardia FBPA. Potency, µM (doses to about 59.6 µM), for inactives: at the top dose activity, negative = inhibition, most hits filed as inhibitors. 290,000 tested, 0.71% active. AID 2451, 2010; further: potency means the concentration at half of the fitted maximal effect; on the % scale 0 is the no-effect control and ±100 the full control effect; nearly all actives have a fitted effect of over 55% in size
#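 40 nM FBPA preincubated 10 min at RT with compound (up to 57.5 uM final), then substrate plus GAPDH/TPI/NAD/arsenate coupling and diaphorase/resazurin added. Fluorescence read after 20 min at RT, 525/598 nm.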
# An asterisk follows results filed as active; ? = inconclusive; . = not tested or not shown; [ ] = remark or other dose. This is one part of a sample in which hits are shown more often than they occur. Unless noted, the call rests on the fitted dose curve; in most records, active means well fitted curve in the direction sought with a large enough effect; inconclusive means small, poorly fitted or top-dose-only effect, or another doubt; inactive means no such curve, though single readings can be large; an effect the other way counts as inactive or inconclusive.
SMILES,CHX counter,Shiga inhibitor,Tb PYK inh,RE007 growth inh,LmPK inhibitor,Giardia FBPA inh
O=C(Nc1ccc(F)cc1F)NC1CCCc2ccccc21 (stereo not given),-3,-5,3%,-13%,0%,.
COc1ccc2cc(-c3nc(-c4ccc(N(C)C)cc4)no3)c(=O)oc2c1,.,.,-6%,.,.,.
CCOc1ccc2nc(NC(=O)CSc3ccc(Cl)cc3)sc2c1,18,39,0%,16%,7%,-1%
COc1cccc(NC(=O)c2nnn(Cc3ccc(OC)c(Br)c3)c2N)c1,.,.,-7%,.,.,.
CCSC1=NC2(CCCCC2)Nc2sc3c(c21)CCCC3,-1,-8,-24%,40µM*,24%,-29%
Cn1c(=O)oc2cc(S(=O)(=O)NC(Cc3ccccc3)C(=O)Nc3ccc(F)cc3)ccc21 (stereo not given),.,.,1%,.,.,.
O=C(c1ccccc1)N1CCN(C(=O)c2ccc3c(c2)OCCO3)CC1,0,-6,2%,-6%,0%,-1%
O=C(Nc1cccc2ccccc12)c1ccc([N+](=O)[O-])cc1,14*,21,1%,-10%,-1%,-4%
O=C(Nc1ccc2c(c1)C(=O)OC2)c1ccccc1Cl,26*,23,-7%,-11%,5%,-8%
CSc1ccc(CN(C)C(=O)c2cc(=O)c3ccccc3o2)cc1,-1,11,0%,4%,-1%,2%
COc1ccc(-c2cn(-c3ccccc3)nc2CO)cc1,37*,111*,1%,-1%,5%,-6%
COC(=O)c1cccc2nc3c(C(C)O)cccc3nc12 (stereo not given),8.1*,22,-1%,-22%,-6%,?
Cc1ccc(C)c(NCC(=O)c2ccc(Cl)cc2)c1,-2,11,-1%,-8%,-1%,4%
COc1ccc(-c2nc(CCNC(=O)Cc3ccc(F)cc3)cs2)cc1,.,.,7%,.,.,.
Cc1[nH]c2ccccc2c1/C=N/NC(=O)c1cc(C(C)(C)C)[nH]n1,12*,22,0%,1%,4%,-10%
N#Cc1nc(-c2ccc(COc3ccccc3)o2)oc1NCc1cccnc1,.,.,4%,.,.,.
O=C(CSc1ccccc1)NCCc1ccc(F)cc1,29*,.,4%,-8%,8%,-7%
COc1ccc(C(=O)Nc2cc(C)on2)cc1,27*,47,0%,-8%,-13%,2%
CCOC(=O)C1CCN(C(=O)Nc2ccc(OC(F)(F)F)cc2)CC1,34*,63,-4%,-11%,-2%,0%
Brc1ccccc1OCCCn1cnc2ccccc21,35*,52,-3%,?,0%,-12%
COc1ccc(CCN2C(=O)CN(C3CCCCCC3)C(=O)C2c2ccc(C)cc2)cc1OC (stereo not given),.,.,1%,.,.,.
NCCC[C@@H](CC(=O)N[C@@H]1CCNC[C@H]1C(=O)N[C@H](CC(=O)N[C@@H](CCC(=O)O)CC(=O)O)Cc1c[nH]c2ccccc12)NC(=O)C[C@H](Cc1c[nH]c2ccccc12)NC(=O)[C@@H]1CNCC[C@H]1N,.,.,.,.,.,-17%
C=CCNC(=S)/N=c1\sccn1C,15*,26,0%,4%,2%,-4%[12.9 µM]
CCOc1ccc(CNC(=O)CCC(=O)N2CC3CCCN3c3ccccc32)cc1 (stereo not given),.,.,-8%,.,.,.
COC(=O)C1=C(O)/C(=C\c2sccc2C)N=C1C,27*,17,-4%,-23%,-12%,-7%
SMILES,CHX counter,Shiga inhibitor,Tb PYK inh,RE007 growth inh,LmPK inhibitor,Giardia FBPA inh
COCCCNC(=O)c1ccc(-c2nc(CS(=O)(=O)c3ccc(C)cc3)c(C)o2)cc1,.,.,2%,.,.,.
O=C(Nc1ccc(OC(F)(F)F)cc1)C(NS(=O)(=O)c1cccc2nsnc12)c1ccccc1 (stereo not given),.,.,2%,.,.,.
O=C(Nc1ccc2c(c1)OCO2)C1COc2ccccc2O1 (stereo not given),36*,107*,-7%,1%,-6%,-4%
Nc1ccc2nn(-c3ccc(F)cc3)nc2c1,58*,95*,-11%,-8%,-9%,-14%
CC(=O)c1cc(-c2ccccc2)n(CCC(=O)NCCc2ccccc2)c1C,.,.,-4%[15.4 µM],.,.,.
CCC(C)NC(=O)c1nn(-c2ccc(C)cc2)c(=O)n(C)c1=O (stereo not given),.,.,-3%,.,.,.
CC1CCN(c2ccc(C(=O)NCc3ccco3)cc2[N+](=O)[O-])CC1,22*,54*,-6%,4%,0%,-10%
O=C(CSc1ccc(-c2ccccn2)nn1)N1CCCCC1,31*,72*,-9%,7%,-3%,-28%
CCC(C)Nc1sc(S(=O)(=O)CC)nc1S(=O)(=O)c1ccc(C)cc1 (stereo not given),.,.,3%,.,.,.
CCN=c1scc(-c2cccs2)n1/N=C/c1cc(OC)ccc1O,51*,41,-17%,-12%,-4%,-6%
CSc1nc(Nc2ccc(C)cc2)c(C#N)c(-c2ccccc2)n1,.,.,0%,.,.,.
COc1ccc(NC(=O)CCCc2ccccc2)cc1OC,54*,89*,-5%,14%,-4%,1%
CCCCSCCCNC(=O)c1cn(CC)c2ccc(S(=O)(=O)N3CCCCCC3)cc2c1=O,.,.,-5%,.,.,.
Cc1nc(C)c(-c2ccc(SCC(=O)Nc3ccccc3F)nn2)s1,.,.,-7%,.,.,.
CC1=NN(c2ccccc2)C(=O)/C1=C/N(C)C,-2,3,13%,?,-10%,-28%
CCC(C)NC(=O)c1sc2ncccc2c1-n1c(C)ccc1C (stereo not given),.,.,-3%,.,.,.
O=C(C1CC1)N1CCc2cc(S(=O)(=O)N3CCOCC3)ccc21,-3,-14,5%,0%,-2%,3%
CN(C(=O)c1nn(C)c2c1CSc1ccccc1-2)c1ccccc1Cl,25*,33*,-4%,-12%,-10%,.
O=C(c1ccco1)N1CCN(c2ccc([N+](=O)[O-])cc2F)CC1,13*,40*,3%,-3%,-2%,.
Nc1ccccc1-c1nc2ccccc2[nH]1,45*,92*,-4%,-23%,-13%,-5%
COc1ccc(-c2cnc(-c3cccnc3)o2)cc1,.,.,.,.,.,-1%
O=C(NCCCn1cccn1)c1cc(COc2ccc(F)cc2Cl)on1,19*,22*,-7%,1%,-2%,3%
O=C1OCc2ccc(NC(=O)C3CC3)cc21,3,16,1%,1%,0%,2%
CCOc1ccccc1C=Nc1ccccc1C(=O)Nc1ccccc1,16*,68*,-1%,.,3%,-1%
CC(=O)OC[C@@H]1O[C@@H](O/N=C2/C[C@@H](O)[C@@H](O)[C@@H]3[C@@H]4C(=O)N(C[C@@H]5CCCO5)C(=O)[C@H]4CC[C@H]23)[C@H](OC(C)=O)[C@H](OC(C)=O)[C@@H]1OC(C)=O,.,.,.,.,.,1%[12.9 µM]
N/C(=N\OCc1ccc([N+](=O)[O-])cc1)c1ccncc1,27*,58*,-2%,-7%,1%,-10%

# High-throughput results as filed in PubChem.
